Assay results reported in PubChem BioAssay AID1159580 (chemical genetic matrix, 2015).
In all, about 5,500 compounds went through this assay and about 2,000 (36%) were called active. About 18% were inconclusive and are not listed. No stated cut-off is given here; in the data, active means normalized growth mostly below about 0.91 (no sharp cut-off); inconclusive means no clear call, values can overlap the other calls; inactive means mostly above about 0.92. This is one part of the list.

Experiment: chemical genetic growth profiling, strain panel (AID 1159580);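 further: tested at 20 µM; growth read once vehicle control cultures reached saturation at 30 °C; 1 = growth at the plate median or of vehicle wells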
Conditions: S. cerevisiae deletion strains, growth OD

Measured: normalized growth

CC#C[C@]1(O)CC[C@H]2[C@@H]3CCC4=CC(=O)CCC4=C3[C@@H](c3ccc(N(C)C)cc3)C[C@@]21C
inactive: locus YAL040C, strain CLN3, stronger effect = lower value 0.978 | locus YCL061C, strain MRC1 (second series), stronger effect = lower value 0.98 | locus YDR150W, strain NUM1, stronger effect = lower value 0.981 | locus YDR363W, strain ESC2, stronger effect = lower value 1.01 | locus YER002W, strain NOP16, stronger effect = lower value 1 | locus YJR075W, strain HOC1, stronger effect = lower value 0.965 | locus YMR263W, strain SAP30, stronger effect = lower value 0.984 | locus YNL128W, strain TEP1, stronger effect = lower value 1.04 | locus YNL153C, strain GIM3, stronger effect = lower value 0.951 | locus YNL175C, strain NOP13, stronger effect = lower value 0.983 | locus YNL197C, strain WHI3, stronger effect = lower value 0.998 | locus YNL224C, strain SQS1, stronger effect = lower value 0.979 | locus YNL322C, strain KRE1, stronger effect = lower value 0.965 | locus YOR083W, strain WHI5 (second series), stronger effect = lower value 0.991 | locus YPL055C, strain LGE1, stronger effect = lower value 0.99

CC#CC1(O)CCC2C3CCC4=CC(=O)CCC4=C3C(c3ccc(N(C)C)cc3)CC21C (configuration not stated)
inactive: locus YAL021C, strain ccr4, stronger effect = lower value 0.982 | locus YAL026C, strain drs2, stronger effect = lower value 0.996 | locus YAL030W, strain snc1, stronger effect = lower value 0.989 | locus YBL061C, strain skt5, stronger effect = lower value 0.999 | locus YBR009C, strain hhf1, stronger effect = lower value 0.998 | locus YBR023C, strain chs3, stronger effect = lower value 0.993 | locus YBR171W, strain sec66, stronger effect = lower value 1.01 | locus YBR231C, strain swc5, stronger effect = lower value 1 | locus YBR279W, strain paf1, stronger effect = lower value 0.993 | locus YCL011C, strain gbp2, stronger effect = lower value 1 | locus YCL016C, strain dcc1, stronger effect = lower value 1.01 | locus YCL061C, strain MRC1, stronger effect = lower value 1.01 | locus YCL069W, strain vba3, stronger effect = lower value 1 | locus YCR088W, strain abp1, stronger effect = lower value 0.997 | locus YDL005C, strain med2, stronger effect = lower value 1.01 | locus YDL040C, strain nat1, stronger effect = lower value 0.997 | locus YDR001C, strain nth1, stronger effect = lower value 1 | locus YDR069C, strain doa4, stronger effect = lower value 0.994 | locus YDR137W, strain rgp1, stronger effect = lower value 1.01 | locus YDR159W, strain sac3, stronger effect = lower value 1.01 | locus YDR195W, strain ref2 1.07 | locus YDR297W, strain sur2, stronger effect = lower value 0.996 | locus YDR334W, strain swr1, stronger effect = lower value 1.02 | locus YDR335W, strain msn5, stronger effect = lower value 0.998 | locus YDR392W, strain spt3, stronger effect = lower value 0.966 | locus YEL003W, strain gim4, stronger effect = lower value 0.995 | locus YEL037C, strain rad23, stronger effect = lower value 0.99 | locus YEL061C, strain CIN8 (second series), stronger effect = lower value 1.01 | locus YER015W, strain faa2, stronger effect = lower value 0.996 | locus YER016W, strain bim1, stronger effect = lower value 0.996 | locus YER111C, strain swi4, stronger effect = lower value 1.01 | locus YER155C, strain BEM2 (second series), stronger effect = lower value 1.01 | locus YFR010W, strain ubp6, stronger effect = lower value 1.03 | locus YGL167C, strain pmr1, stronger effect = lower value 1 | locus YGL173C, strain kem1, stronger effect = lower value 1 | locus YGL227W, strain vid30, stronger effect = lower value 1.01 | locus YGL240W, strain doc1, stronger effect = lower value 0.987 | locus YGL253W, strain hxk2, stronger effect = lower value 1 | locus YHR013C, strain ard1, stronger effect = lower value 0.995 | locus YHR027C, strain rpn1, stronger effect = lower value 1 | locus YHR142W, strain chs7, stronger effect = lower value 0.997 | locus YJL092W, strain hpr5, stronger effect = lower value 1 | locus YJL095W, strain BCK1 (second series), stronger effect = lower value 0.998 | locus YJL115W, strain asf1, stronger effect = lower value 1.02 | locus YJL129C, strain trk1, stronger effect = lower value 0.946 | locus YJL154C, strain vps35, stronger effect = lower value 1 | locus YJL164C, strain tpk1, stronger effect = lower value 0.983 | locus YJL166W, strain qcr8, stronger effect = lower value 0.99 | locus YJL187C, strain SWE1, stronger effect = lower value 1.02 | locus YKL160W, strain elf1, stronger effect = lower value 0.99 | locus YKR026C, strain gcn3, stronger effect = lower value 0.993 | locus YKR091W, strain srl3, stronger effect = lower value 0.996 | locus YLL001W, strain dnm1, stronger effect = lower value 1.01 | locus YLL026W, stronger effect = lower value 0.999 | locus YLL041C, strain sdh2, stronger effect = lower value 1 | locus YLR027C, strain aat2, stronger effect = lower value 0.997 | locus YLR221C, strain rsa3, stronger effect = lower value 0.988 | locus YLR258W, strain gsy2, stronger effect = lower value 0.996 | locus YLR262C, strain YPT6 (second series), stronger effect = lower value 0.96 | locus YLR320W, strain mms22, stronger effect = lower value 1 | locus YLR342W, strain FKS1, stronger effect = lower value 0.995 | locus YLR357W, strain rsc2, stronger effect = lower value 1.13 | locus YLR370C, strain arc18, stronger effect = lower value 0.993 | locus YLR384C, strain iki3, stronger effect = lower value 0.996 | locus YML120C, strain ndi1, stronger effect = lower value 0.998 | locus YMR058W, strain fet3, stronger effect = lower value 1.02 | locus YMR125W, strain sto1, stronger effect = lower value 1.11 | locus YMR129W, stronger effect = lower value 0.991 | locus YMR205C, strain PFK2, stronger effect = lower value 0.998 | locus YMR231W, strain pep5, stronger effect = lower value 1 | locus YNL071W, strain lat1, stronger effect = lower value 1 | locus YNL209W, strain ssb2, stronger effect = lower value 0.993 | locus YNL248C, strain rpa49, stronger effect = lower value 1.07 | locus YNL322C, strain KRE1 (second series), stronger effect = lower value 1.01 | locus YNR049C, strain mso1, stronger effect = lower value 1 | locus YOR001W, strain rrp6, stronger effect = lower value 0.996 | locus YOR070C, strain gyp1, stronger effect = lower value 0.991 | locus YOR080W, strain dia2, stronger effect = lower value 1.01 | locus YOR083W, strain WHI5, stronger effect = lower value 0.976 | locus YOR106W, strain vam3, stronger effect = lower value 0.986 | locus YOR265W, strain rbl2, stronger effect = lower value 0.994 | locus YOR270C, strain vph1, stronger effect = lower value 0.924 | locus YOR290C, strain snf2, stronger effect = lower value 1.04 | locus YPL051W, strain arl3, stronger effect = lower value 0.988 | locus YPL078C, strain atp4, stronger effect = lower value 1.01 | locus YPL106C, strain sse1, stronger effect = lower value 0.964 | locus YPL240C, strain hsp82, stronger effect = lower value 0.985
